# According to PubChem BioAssay:
# Activity calls are given as the source filed them.
# Tests used:
# [1] = tested on: Plasmodium falciparum Sir2 (PF13_0152, Sir2A); assay: Plasmodium falciparum Sir2A binding compounds – biochemical, small-molecule microarray, 635 nm fluorescence, primary screen (AID 1098); details: fluorescence 635 nm, higher = more signal;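 further: score merges spot fluorescence intensity with its signal-to-noise ratio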
# [2] = probe aDKK1 binding to arrayed compounds – biochemical, biotinylated probe, 635/667 nm fluorescence, primary screen (AID 1099); details: small-molecule microarray, higher = more signal;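 further: score merges 667nm spot fluorescence with signal to noise across triplicate slides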
# [3] = probe aCHRDL2 binding to arrayed compounds – biochemical, biotinylated probe, 635/667 nm fluorescence, primary screen (AID 1100); details: small-molecule microarray, higher = more signal
# [4] = change in splice reporter luminescence, either direction, cell-based, HEK293, spliceosome inhibition project, primary screen (AID 1101); details: HEK293 splicing luciferase reporter, 24 h, higher = more signal, called active from +8 up or from −8 down;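 further: HEK293 cells carrying a splicing-competent luciferase reporter gene; test concentration not given here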
# [5] = target: Fibroblast growth factor 10 (Homo sapiens) (UniProt O15520); assay: compounds binding fibroblast growth factor 10 – biochemical, small-molecule microarray, 635 nm fluorescence, primary screen (AID 1102); details: FGF10 binding, fluorescence 635 nm, higher = more signal
# [6] = tested on: glycogen synthase kinase-3 (GSK3A per assay name; protocol says GSK3B); assay: compounds binding glycogen synthase kinase-3 – biochemical, small-molecule microarray, 635 nm fluorescence, GSK3A, primary screen (AID 1103); details: fluorescence 635 nm, higher = more signal; further: the record names both GSK3A and GSK3B
# [7] = target: Epidermal growth factor receptor (Homo sapiens) (UniProt P00533); assay: compounds binding epidermal growth factor receptor – biochemical, small-molecule microarray, 635 nm fluorescence, primary screen (AID 1104); details: EGFR binding, higher = more signal;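 further: score merges 667 nm emission intensity with spot signal to noise over triplicate slides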
# [8] = target: Follistatin-related protein 3 (Homo sapiens) (UniProt O95633); assay: compounds binding follistatin-related protein 3 – biochemical, small-molecule microarray, 635 nm fluorescence, primary screen (AID 1105); details: FSTL3 binding, higher = more signal;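 further: score merges emission near 667 nm and signal to noise per printed spot across three slides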
# [9] = target: Dickkopf-related protein 1 (Homo sapiens) (UniProt O94907); assay: small molecules binding DKK1 protein – biochemical, small-molecule microarray, 635 nm fluorescence scan, primary screen (AID 1106); details: higher = more signal;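 further: score merges emission near 667 nm with signal to noise over three replicate slides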
# [10] = tested on: Inhibin beta A chain (activin A); assay: small molecules binding activin A – biochemical, small-molecule microarray, 635 nm fluorescence scan, primary screen (AID 1107); details: INHBA, higher = more signal;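 further: mouse activin A protein probed at 4.33 µg/mL on printed slides; score merges bound-protein fluorescence near 667 nm with spot signal-to-noise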
# [11] = tested on: Human papillomavirus type 1a protein E7 (residues 44-93); assay: small molecules binding HPV E7 44-93 – biochemical, small-molecule microarray, residues 44-93, 635 nm fluorescence, primary screen (AID 1108); details: fluorescence 635 nm, higher = more signal;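 further: E7 fragment applied at 1 µg/mL in TBST for 1 h at 4 C; score combines spot fluorescence with its signal to noise ratio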
# [12] = hepatitis C replication reporter changes, two-sided – Huh7 cells, luciferase reporter, HCV replication inhibitor project, primary screen (AID 1109); details: Huh7 HCV replicon luciferase reporter, 48 h; higher = more signal;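 further: huh7 hepatoma cells harbouring a luciferase neomycin HCV replicon reporter; luciferase luminescence as measure of HCV replicon replication; test concentration not given here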
# [13] = target: Left-right determination factor 2 (Homo sapiens) (UniProt O00292); assay: small molecules binding LEFTY2 protein – biochemical, small-molecule microarray, 635 nm fluorescence scan, primary screen (AID 1110); details: higher = more signal
# [14] = target: Calmodulin-1 (Homo sapiens) (UniProt P0DP23); assay: small molecules binding calmodulin-1 with EGTA – biochemical, small-molecule microarray, Cy5-labelled CALM1, profiling panel (AID 1111); details: Cy5-CALM1 binding fluorescence, higher = more signal;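 further: labelled calmodulin applied in Tris saline Tween buffer holding calcium plus EGTA and DTT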
# [15] = target: Calmodulin-1 (Homo sapiens) (UniProt P0DP23); assay: small molecules binding Ca-loaded calmodulin-1 – biochemical, small-molecule microarray, Cy5-labelled CALM1, plus calcium, artefact control for SMM control-protein annotation, profiling panel (AID 1112); details: Cy5-CALM1 binding fluorescence, higher = more signal;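 further: score merges spot fluorescence with signal to noise from triplicate slides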
# [16] = probe aWnt5a binding to arrayed compounds – biochemical, biotinylated probe, 635/667 nm fluorescence, primary screen (AID 1113); details: small-molecule microarray, higher = more signal;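 further: score merges 667 nm fluorescence intensity with signal-to-noise per printed feature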
# [17] = probe aShh binding to arrayed compounds – biochemical, biotinylated probe, 635/667 nm fluorescence, primary screen (AID 1114); details: small-molecule microarray, higher = more signal;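 further: probe is biotin-labelled aShh protein from a stem cell growth factor screen; measures binding of labelled protein to compounds printed on the slide; score merges feature fluorescence at 667 nm with signal-to-noise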
# [18] = probe aNog binding to arrayed compounds – biochemical, biotinylated probe, 635/667 nm fluorescence, primary screen (AID 1115); details: small-molecule microarray, higher = more signal;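 further: probe is biotinylated aNog protein used at 0.15 µg/mL for 1 h at 4 C; z-score combines 667 nm fluorescence of each spot with its signal to noise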
# [19] = target: Torsin-1A-interacting protein 1 (Homo sapiens) (UniProt Q5JTV8); assay: compound microarray binding of lysate hLAP1 – cell lysate, small-molecule microarray, COS7 lysate, 635/667 nm fluorescence, primary screen (AID 1116); details: 635 nm fluorescence, higher = more signal
# [20] = target: Alpha-bungarotoxin (Bungarus multicinctus) (UniProt P60615); assay: compounds binding labelled alpha-BTX control protein – biochemical, small-molecule microarray, Alexa647 label, 635/667 nm fluorescence, artefact control for SMM control protein annotation, profiling panel (AID 1117); details: alpha-BTX-A647 binding fluorescence, higher = more signal
# Alpha-bungarotoxin (Bungarus multicinctus), sequence (P60615 whole entry, looked up): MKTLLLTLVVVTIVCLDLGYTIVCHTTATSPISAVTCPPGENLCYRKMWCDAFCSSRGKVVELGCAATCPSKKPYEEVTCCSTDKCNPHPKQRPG
# Fibroblast growth factor 10 (Homo sapiens), sequence (O15520 whole entry, looked up): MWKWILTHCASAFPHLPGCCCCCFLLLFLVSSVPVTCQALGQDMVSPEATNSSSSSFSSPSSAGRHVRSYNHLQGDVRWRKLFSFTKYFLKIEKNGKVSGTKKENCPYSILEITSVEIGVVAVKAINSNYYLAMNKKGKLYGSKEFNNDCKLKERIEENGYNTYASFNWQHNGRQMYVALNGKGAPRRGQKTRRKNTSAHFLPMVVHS
# Dickkopf-related protein 1 (Homo sapiens), sequence (O94907 whole entry, looked up): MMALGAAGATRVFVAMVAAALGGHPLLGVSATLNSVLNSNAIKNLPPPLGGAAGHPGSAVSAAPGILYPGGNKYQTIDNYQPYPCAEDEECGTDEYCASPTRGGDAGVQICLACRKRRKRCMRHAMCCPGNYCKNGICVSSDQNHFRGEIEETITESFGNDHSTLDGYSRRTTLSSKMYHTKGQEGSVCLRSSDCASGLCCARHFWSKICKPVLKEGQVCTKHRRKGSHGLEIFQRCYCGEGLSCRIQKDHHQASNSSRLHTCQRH
# Torsin-1A-interacting protein 1 (Homo sapiens), sequence (Q5JTV8 whole entry, looked up): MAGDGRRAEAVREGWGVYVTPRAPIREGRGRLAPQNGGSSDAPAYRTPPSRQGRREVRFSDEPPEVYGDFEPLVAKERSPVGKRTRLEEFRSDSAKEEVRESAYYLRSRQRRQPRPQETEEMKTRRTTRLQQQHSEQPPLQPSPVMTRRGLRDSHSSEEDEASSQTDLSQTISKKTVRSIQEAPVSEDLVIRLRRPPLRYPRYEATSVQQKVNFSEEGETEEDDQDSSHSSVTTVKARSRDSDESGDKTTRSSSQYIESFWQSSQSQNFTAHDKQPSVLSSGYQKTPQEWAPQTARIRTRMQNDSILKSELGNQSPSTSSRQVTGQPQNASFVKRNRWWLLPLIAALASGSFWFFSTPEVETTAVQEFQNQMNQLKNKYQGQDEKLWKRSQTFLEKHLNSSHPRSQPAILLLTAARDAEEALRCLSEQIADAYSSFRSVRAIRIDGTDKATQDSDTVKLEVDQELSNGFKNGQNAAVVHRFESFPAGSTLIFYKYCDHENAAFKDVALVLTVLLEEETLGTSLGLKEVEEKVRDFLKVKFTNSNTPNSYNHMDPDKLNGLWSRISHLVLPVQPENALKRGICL
# Follistatin-related protein 3 (Homo sapiens), sequence (O95633 whole entry, looked up): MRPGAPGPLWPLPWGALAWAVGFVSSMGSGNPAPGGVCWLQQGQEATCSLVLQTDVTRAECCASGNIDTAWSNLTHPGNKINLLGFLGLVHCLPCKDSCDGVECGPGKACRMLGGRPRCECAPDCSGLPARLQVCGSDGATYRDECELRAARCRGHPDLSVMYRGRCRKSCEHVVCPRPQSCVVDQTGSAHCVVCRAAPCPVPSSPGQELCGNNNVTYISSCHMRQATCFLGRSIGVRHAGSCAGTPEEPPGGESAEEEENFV
# Left-right determination factor 2 (Homo sapiens), sequence (O00292 whole entry, looked up): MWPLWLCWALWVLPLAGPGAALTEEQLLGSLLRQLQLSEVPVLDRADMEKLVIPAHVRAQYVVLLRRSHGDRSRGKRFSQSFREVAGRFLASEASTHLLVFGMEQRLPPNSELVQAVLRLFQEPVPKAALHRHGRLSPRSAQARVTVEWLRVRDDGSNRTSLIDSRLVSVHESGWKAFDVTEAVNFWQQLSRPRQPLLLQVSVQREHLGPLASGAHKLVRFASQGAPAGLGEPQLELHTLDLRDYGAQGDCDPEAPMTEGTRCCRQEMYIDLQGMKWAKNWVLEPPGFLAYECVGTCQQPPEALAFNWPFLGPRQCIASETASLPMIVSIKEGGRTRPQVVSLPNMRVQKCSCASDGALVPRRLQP
# Epidermal growth factor receptor (Homo sapiens), sequence (P00533 whole entry, looked up): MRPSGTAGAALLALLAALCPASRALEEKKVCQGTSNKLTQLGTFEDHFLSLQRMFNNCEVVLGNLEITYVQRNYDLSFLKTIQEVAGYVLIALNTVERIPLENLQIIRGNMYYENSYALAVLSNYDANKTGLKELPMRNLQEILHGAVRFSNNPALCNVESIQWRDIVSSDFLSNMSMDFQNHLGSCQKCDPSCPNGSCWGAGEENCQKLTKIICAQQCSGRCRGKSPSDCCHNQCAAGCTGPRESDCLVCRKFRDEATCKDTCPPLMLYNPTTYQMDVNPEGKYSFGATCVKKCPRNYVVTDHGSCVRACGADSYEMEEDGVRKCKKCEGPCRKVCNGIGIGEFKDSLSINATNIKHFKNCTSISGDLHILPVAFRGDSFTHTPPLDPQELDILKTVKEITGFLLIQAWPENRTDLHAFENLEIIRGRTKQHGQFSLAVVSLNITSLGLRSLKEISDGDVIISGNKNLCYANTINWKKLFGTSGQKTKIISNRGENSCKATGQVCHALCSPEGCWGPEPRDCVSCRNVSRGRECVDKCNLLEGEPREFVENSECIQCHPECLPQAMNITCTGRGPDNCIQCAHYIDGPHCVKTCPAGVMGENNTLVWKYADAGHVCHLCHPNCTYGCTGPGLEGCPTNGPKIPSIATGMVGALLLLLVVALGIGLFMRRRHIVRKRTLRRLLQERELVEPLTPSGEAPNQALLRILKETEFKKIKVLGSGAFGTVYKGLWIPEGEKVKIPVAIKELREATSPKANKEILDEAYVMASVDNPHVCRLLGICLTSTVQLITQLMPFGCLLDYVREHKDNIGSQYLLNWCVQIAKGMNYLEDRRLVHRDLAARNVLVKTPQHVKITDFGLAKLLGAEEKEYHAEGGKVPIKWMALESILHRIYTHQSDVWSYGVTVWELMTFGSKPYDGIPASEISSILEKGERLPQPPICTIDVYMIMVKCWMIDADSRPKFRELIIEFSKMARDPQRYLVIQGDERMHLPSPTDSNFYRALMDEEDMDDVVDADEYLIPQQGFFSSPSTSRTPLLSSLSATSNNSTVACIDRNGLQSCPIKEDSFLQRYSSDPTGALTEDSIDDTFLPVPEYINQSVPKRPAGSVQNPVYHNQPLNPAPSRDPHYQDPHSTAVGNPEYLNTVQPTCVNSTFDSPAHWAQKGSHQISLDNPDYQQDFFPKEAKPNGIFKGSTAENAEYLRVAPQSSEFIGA
Structure (SMILES),composite z-score [1],composite z-score [2],composite z-score [3],z-score [4],composite z-score [5],composite z-score [6],composite z-score [7],composite z-score [8],composite z-score [9],composite z-score [10],composite z-score [11],z-score [12],composite z-score [13],composite z-score [14],composite z-score [15],composite z-score [16],composite z-score [17],composite z-score [18],composite z-score [19],composite z-score [20]
COc1ccc([Si](C)(C)[C@H]2[C@H](CC(=O)N3CCC[C@H]3CO)O[C@@]3(C(=O)N(c4ccccc4)c4ccccc43)[C@@H]2C)cc1,1.28,-0.344,-0.28,-1.82 (inactive),-0.174,-0.828,0.138,0.051,0.487,0.581,-0.542,-1.12,0.301,-0.363,-0.366,-0.156,-0.13,-0.1,0.429,0.0488
O=C1C2C=CC(C(O)c3ccc(Br)cc3)N(n3cnnc3)C2C(=O)N1Cc1ccccc1 (stereo not given),1.11,0.578,0.479,0.696 (inactive),0.946,1.07,0.406,0.819,0.0363,-0.0003,1.34,-4.38,0.329,-0.0714,0.182,-0.0236,-0.0827,0.205,0.465,0.942
CCOC(=O)C[C@H]1[C@H](OC(=O)c2ccccc2-c2ccccc2)[C@@H](NC(=O)c2ccc(-c3ccccc3)cc2)c2cc(OCCCO)ccc2N1C(=O)c1ccccc1,0.154,0.319,-0.181,0.119 (inactive),0.888,0.425,0.31,0.645,0.531,-0.0094,1.26,-1.81,0.572,0.455,-0.361,-0.16,-0.282,0.0273,0.539,0.57
COc1ccc(C(=O)Nc2cccc(CN3C(=O)[C@@]4(O[C@@H](CC(=O)N5Cc6ccccc6C[C@H]5CO)[C@H]([Si](C)(C)c5ccc(OC)cc5)[C@H]4C)c4ccccc43)c2)cc1,1.42,-0.287,-0.0642,-1.14 (inactive),0.639,0.363,0.978,1.24,1.11,0.551,-0.296,-3.74,0.904,-0.0023,-0.68,-0.0643,0.353,0.118,0.965,1.27
COCCn1c(C(=O)N2CCCC2)cc2c1C[C@H]1CN(C(=O)c3ccccc3)[C@@](Cc3ccc(OC)cc3)(C(=O)OC)[C@@H]21,0.994,1.41,1.44,-1.82 (inactive),0.344,0.194,-0.224,0.682,-0.223,1.06,0.279,-1.62,-0.464,2.67,1.33,0.0365,0.21,-0.401,3.21,0.626
Cc1ccc(S[C@]2(C(=O)NCC(F)(F)F)CC(=O)N(C3Cc4ccccc4C3)[C@@H]2c2ccc(CO)cc2I)cc1,1.08,0.599,1.19,-0.426 (inactive),-1.02,-1.3,-1.51,-1,-2.11,0.554,-0.263,-1.55,-1.56,-0.0026,0.994,-0.184,-0.197,2.14,0.265,0.918
O=C(CS)NCCCCCCNC(=O)[C@H]1C[C@H]2C(=O)N3CCC[C@H]3C(=O)N2[C@H]1c1ccc(O)cc1,1.63,0.104,0.0018,1.46 (inactive),0.732,-0.477,-0.154,0.972,0.317,0.487,-0.185,-0.32,-0.0156,0.511,0.425,-0.0236,-0.0011,0.202,1.68,0.927
O=C1O[C@H](c2ccccc2)[C@H](c2ccccc2)N2[C@H]1[C@@H](C(=O)N1CCCCCCC1)[C@]1(C(=O)Nc3ccc(C#CC4=CCCCC4)cc31)[C@H]2c1ccc(O)cc1,2.14,3.14,1.72,-0.944 (inactive),1.67,1.5,2.04,1.69,2.71,2.04,1.54,-2.29,1.78,3.22,2.02,1.68,3.35,3.53,5.98,5.18
COc1ccc([Si](C)(C)[C@H]2[C@H](CC(=O)N(CCO)Cc3ccccc3)O[C@@]3(C(=O)N(Cc4cccc(N5C(=O)c6cccc7cccc5c67)c4)c4ccccc43)[C@@H]2C)cc1,0.803,-0.534,0.0901,-2.5 (inactive),0.158,0.0107,0.148,0.303,0.491,0.9,0.9,-4.25,0.45,0.847,-0.0174,-0.107,-0.165,0.0857,0.389,0.942
CC1CC/C=C\[C@H]2OC34C=CCN(Cn5nnc6ccccc65)C(=O)[C@H]3N(CCCO)C(=O)[C@@H]4C2C(=O)O1 (stereo not given in full),1.14,-0.12,0.763,-0.538 (inactive),-1.04,-1.31,-0.991,-0.97,-1.6,0.767,-0.311,-0.486,-1.28,-0.484,0.25,-0.228,0.0121,-0.201,0.479,-0.744
Cc1ccc(S[C@]2(C(=O)NCc3ccccc3)CC(=O)N(Cc3cc(C(F)(F)F)cc(C(F)(F)F)c3)[C@@H]2c2ccc(CO)cc2)cc1,1.3,-0.614,-0.711,0.0364 (inactive),-0.431,-0.817,-0.662,-0.247,-0.422,0.283,-0.115,-0.763,-0.637,-0.477,0.187,-0.12,0.516,0.0538,-0.712,-0.302
